Screening results: PubChem BioAssay, National Center for Advancing Translational Sciences (NCATS)
Eya2 phos inh – blocks the phosphatase activity of human Eya2. O00167. recombinant Eya2, OMFP fluorescence dephosphorylation (OMFP is methylfluorescein phosphate). Potency, µM (series often up to 76.9 µM), usual class: inhibitors. 330,000 tested, 0.006% active. AID 488837
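Eya2 protein (added as 0.2 uM solution) was preincubated with compound for 10 min at ambient temperature in 50 mM HEPES pH 7.5, 50 mM NaCl, 5 uM MgCl2, 0.05% BSA, 1 mM DTT. OMFP (added at 50 uM) then reacted 10 min; fluorescence read at 485/525 nm.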
TSG101-PTAP inh – blocks PTAP/TSG101 interaction to inhibit HIV-1 budding; 340,000 tested, under 10 active; Potency, µM (doses to about 115 µM), most hits filed as inhibitors; AID 493005; Fluorescence polarization, FITC-PTAP peptide / Tsg101 binding; active means well fitted inhibition curve with a large enough effect in the main read-out, with a control signal flat, not every such curve was filed as active; inconclusive means small, poorly fitted or top-dose-only effect, or effect the other way, or a change in a side signal; inactive means no such curve, though single readings can be large or run the other way
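Compounds were pin-transferred onto Tsg101 binding domain (10 uM final) in HEPES pH 7.5 buffer, then FITC-PTAP peptide was added at 50 nM final. After 20 min at RT, polarization reported peptide displacement across a qHTS concentration series.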
12-LOX inh – ALOX12 (human) lipoxygenase inhibition; 580,000 tested, 1.1% active; AID 1671190; purified 12hLO, xylenol orange hydroperoxide absorbance; Potency, µM (highest dose often 108 µM), most hits filed as inhibitors; P18054
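Purified human 12hLO at 150 nM in 25 mM Hepes, 0.01% Triton X-100, pH 7.0, preincubated 15 min at room temperature with compound. Reaction started with 40 uM arachidonic acid, 30 min at room temperature. Hydroperoxide measured by Fe-xylenol orange, 573/405 nm absorbance ratio.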
USP2a block – blocks human ubiquitin-specific protease USP2a | Potency, µM (doses to about 38.3 µM), usual class: inhibitors | AID 463254 | 330,000 tested, 0.01% active | USP2 core, Ub-CHOP2 coupled fluorogenic reporter, 485/531
Target sequence (O75604 whole entry, looked up): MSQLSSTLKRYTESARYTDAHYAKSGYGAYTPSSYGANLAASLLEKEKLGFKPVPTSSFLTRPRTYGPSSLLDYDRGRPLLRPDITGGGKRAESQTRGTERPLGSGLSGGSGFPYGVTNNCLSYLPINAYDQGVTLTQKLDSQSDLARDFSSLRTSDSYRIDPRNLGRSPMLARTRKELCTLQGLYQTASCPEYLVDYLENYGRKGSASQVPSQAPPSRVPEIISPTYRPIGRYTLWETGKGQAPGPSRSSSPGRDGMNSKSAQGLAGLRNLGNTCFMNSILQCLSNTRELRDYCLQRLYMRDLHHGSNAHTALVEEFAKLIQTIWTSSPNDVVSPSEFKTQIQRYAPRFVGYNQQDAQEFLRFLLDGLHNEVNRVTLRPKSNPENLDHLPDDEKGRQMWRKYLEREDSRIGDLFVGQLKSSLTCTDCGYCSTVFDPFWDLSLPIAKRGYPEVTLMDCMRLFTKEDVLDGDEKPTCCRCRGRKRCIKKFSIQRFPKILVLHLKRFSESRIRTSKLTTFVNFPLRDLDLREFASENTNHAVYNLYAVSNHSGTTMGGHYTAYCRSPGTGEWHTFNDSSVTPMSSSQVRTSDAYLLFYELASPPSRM
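Deubiquitinase activity read as fluorescence (485/531 nm) after Ub-CHOP2 cleavage activates the enterokinase reporter on its substrate; USP2 core 10nM, Ub-CHOP2 and substrate 25nM each, 30min compound preincubation then 60min RT; data normalized to NEM, curves fitted.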
Hits are given with their value; i = inactive; ? = inconclusive; nt = no result shown; ! = repeats disagree. An excerpt weighted towards active compounds, which were near 1.1% of everything screened. Unless noted, the call rests on the fitted dose curve; in most records, active means well fitted curve in the direction sought with a large enough effect; inconclusive means small, poorly fitted or top-dose-only effect, or another doubt; inactive means no such curve, though single readings can be large; an effect the other way counts as inactive or inconclusive.

SMILES	Eya2 phos inh	TSG101-PTAP inh	12-LOX inh	USP2a block
COc1ccccc1CN1C(=O)CNC1=S	i	i	nt	i
CC1(CCBr)C(=O)N(c2ccccc2)c2ccccc21 (stereo unspecified)	i	i	i	i
CCOC(=O)CN1C(=O)S/C(=C/c2ccc(N3CCCCC3)o2)C1=O	i	?	7.9µM	i
COc1cc(-c2c(NC(=O)c3ccccc3F)oc3c(C)cccc3c2=O)cc(OC)c1OC	nt	nt	i	nt
C=C(C)CC1NC2CC(C)(C)C1c1c(Br)ccc(Br)c12 (stereo unspecified)	nt	nt	i	nt
Cc1ccc(C(=O)NC(=S)Nc2ccc(CN3CCOCC3)cc2)cc1	i	i	35.5µM	i
COc1cc(OC)cc(C(=O)/C(=C\c2ccco2)c2nc3ccccc3o2)c1	nt	nt	39.8µM	nt
Oc1ccc(-c2nc(-c3ccc(Cl)cc3)cs2)cc1	nt	nt	14µM	nt
O=C(CN1C(=O)c2ccccc2S1(=O)=O)c1ccccc1F	i	i	i	i
Cc1ccc(-c2ccccc2NC(=O)CCl)o1	i	i	?	i
O=C(Nc1cccc2nsnc12)c1cccs1	i	i	i	i
Nc1ccccc1C1CC1	nt	nt	7.08µM	nt
CCCCn1nnnc1CSc1nnc(-c2ccccc2)n1-c1ccccc1	nt	nt	i	nt
CCCN(CCC)C(=O)c1cc2sc3ccccc3c2s1	nt	nt	5.01µM	nt
OC(C#CCCN1CCCCC1)(c1ccccc1)C1CCCCC1 (stereo unspecified)	i	i	i	i
CC1=C[C@@H](CNCc2ccncc2)[C@H](C(C)C)C[C@H]1Cc1nnc(-c2ccccc2F)o1	nt	nt	i	nt
Cc1ccc(Cn2c(C3CCN(C(=O)c4cccc(F)c4)CC3)n[nH]c2=O)cc1	nt	nt	44.7µM	nt
O=C(Nc1ccc(Cl)cc1)[C@@H]1[C@@H]2C(=O)N(c3ccc4ccccc4c3)C(=O)[C@@H]2[C@H]2C=CC=NN21	i	i	18µM	i
CCc1ccc2oc(C(=O)N(Cc3ccc(C(C)C)cc3)C3CCS(=O)(=O)C3)cc(=O)c2c1 (stereo unspecified)	nt	nt	i	nt
Cn1c(O)c(N=Nc2ccc(F)cc2)c2ccccc21	i	?	18µM	i
COc1ccc(C(=O)NC[C@@H]2C=C(C)[C@H](Cc3nc4ccncc4[nH]3)C[C@H]2C(C)C)cc1	nt	nt	i	nt
O=C(c1cccc2cnccc12)N1CCCC2(C=Cc3ccccc3O2)CC1 (stereo unspecified)	nt	nt	i	nt
Fc1ccc(C2=Nc3ccc(Br)cc3NC(c3cccs3)=N2)cc1	nt	nt	i	nt
OCCN(CCO)c1nc(N2CCCCC2)c2nc(N(CCO)CCO)nc(N3CCCCC3)c2n1	?	?	45µM!	?
COc1ccccc1N(C(C)=O)C1=C(Cl)C(=O)c2ccccc2C1=O	nt	nt	14.1µM	nt
SMILES	Eya2 phos inh	TSG101-PTAP inh	12-LOX inh	USP2a block
O=C(CCCn1c(=O)c2cccn2c2ccccc21)N1CCN(c2cccc(Cl)c2)CC1	nt	nt	i	nt
C=CCc1ccccc1OCC(O)CN1CCN(c2ccc(OC)cc2)CC1 (stereo unspecified)	i	i	i	i
Cc1nc2ccccc2c(C)c1C(=O)c1ccc(Cl)cc1	nt	nt	7.9µM	nt
Cc1c(-c2ccccc2F)[nH]c2ccc(CNC(=O)C3CCNC3)cc12 (stereo unspecified)	nt	nt	i	nt
Cc1ccc2c(CN(C)CCOc3ccc(Cl)cc3)cc(=O)oc2c1	nt	nt	35.5µM	nt
COc1ccc(NC(=O)c2cccc(N3C(=O)C4C5CCC(C5)C4C3=O)c2)cc1 (stereo unspecified)	i	i	6.31µM	i
COc1ccc(C(=O)NNC(=S)NC(=O)c2ccco2)cc1	i	i	i	i
COc1ccc(C(=S)NCS(=O)(=O)c2ccc(C)cc2)cc1	i	i	15.8µM	i
O=c1[nH]c(C2CCCN(Cc3ccccc3C(F)(F)F)C2)nn1-c1ccc(Cl)cc1 (stereo unspecified)	nt	nt	i	nt
CCc1ccc(C(=O)N2CCC(Cc3nc(-c4ccc(OC)cc4)no3)CC2)cc1	nt	nt	i	nt
O=C(C=Cc1ccco1)c1ccco1	nt	i	8.91µM	nt
CCOC(=O)C1CCCN(C(=O)Cn2nc3cc(C)nc(N4CCc5ccccc5C4)n3c2=O)C1 (stereo unspecified)	nt	nt	i	nt
CN(C)CCN(C)C(=O)c1ccc(-c2ncc3cnc(-c4cccc(F)c4)cn23)cc1	nt	nt	i	nt
O=C(CCl)NCCNC(=O)c1cc(OCC(F)(F)F)ccc1OCC(F)(F)F	i	i	i	i
Cc1ccc(Nc2nc(C(N)=O)c(NC(=O)c3ccccc3Br)s2)cc1	nt	nt	14µM	nt
Cc1ccc(S(=O)(=O)Nc2ccc(SC(F)F)cc2)c(C)c1	i	i	15.8µM	i
Cc1ccccc1OCCCSc1nc2ccccc2[nH]1	i	i	i	i
Oc1ccccc1-c1nc(NCc2cccnc2)c2ccccc2n1	i	i	i	i
Cc1c2c(=O)n(-c3ccc(Cl)cc3)[nH]c2cc(=O)n1Cc1ccc(F)cc1	nt	nt	i	nt
Fc1ccc(N/N=C/c2ccc(Cl)c(Cl)c2)c(F)c1	nt	nt	35.5µM	nt
COC(=O)C1=C(C)N(Cc2ccccc2)C(=O)N[C@H]1c1ccc(Br)cc1	i	i	i	i
Cc1ccc(-c2nn(CCC(=O)NCc3ccccc3)c(=O)c3ccccc23)cc1	nt	nt	i	nt
Cc1cc(NS(=O)(=O)c2ccc(NC(=S)NC(=O)c3ccc(Cl)cc3Cl)cc2)no1	nt	i	31.6µM	nt
Oc1ccc2ccccc2c1CN1CCN(c2ccccc2F)CC1	i	i	44.7µM	i
Cc1ccc(-n2c(C3CCN(C(=O)COc4ccc(F)cc4)CC3)n[nH]c2=O)cc1	nt	nt	44.7µM	nt
CC(C)c1ccc(C(=O)O)c(O)c1	nt	nt	i	nt
O=C(CCCCl)NC1=NN(c2ccccc2)C(=O)C1	i	i	i	i
CC(=O)Nc1ccc(NC(=O)CN2C(=O)NC(c3ccc(C)cc3)C3=C2COC3=O)cc1 (stereo unspecified)	nt	nt	i	nt
Cc1ccc(C(c2sc3nc(-c4ccco4)nn3c2O)N2CCOCC2)cc1 (stereo unspecified)	nt	nt	14.1µM	nt
O=C1C=C(c2cccc(Cl)c2O)C[C@@H](c2ccc(Cl)cc2)C1	i	i	11.2µM	i
